The list is not random: actives were taken first. Their share in the collection is about 4.7%.
D1 antagonist – human D1 dopamine receptor antagonism. HEK293 TREx D1 cells, calcium flux, dopamine EC80; active compounds read low. activity change, negative = inhibition, % at 10 µM. 360,000 tested, 3.2% active; in the data active means activity change below about -30%; further: on the % scale 0 is the no-effect control and ±100 the full control effect
Target sequence (P21728 whole entry, looked up): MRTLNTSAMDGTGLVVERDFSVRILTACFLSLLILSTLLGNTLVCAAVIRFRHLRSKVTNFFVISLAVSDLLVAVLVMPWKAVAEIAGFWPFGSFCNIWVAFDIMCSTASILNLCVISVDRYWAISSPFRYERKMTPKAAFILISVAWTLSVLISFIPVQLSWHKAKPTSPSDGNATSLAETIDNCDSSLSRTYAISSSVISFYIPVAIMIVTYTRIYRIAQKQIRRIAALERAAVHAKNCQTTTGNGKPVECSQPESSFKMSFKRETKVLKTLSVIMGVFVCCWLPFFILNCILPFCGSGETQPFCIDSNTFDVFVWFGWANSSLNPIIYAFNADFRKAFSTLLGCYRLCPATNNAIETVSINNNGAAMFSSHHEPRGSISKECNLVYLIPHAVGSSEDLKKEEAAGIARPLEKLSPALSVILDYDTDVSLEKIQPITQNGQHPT
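Compound effects on dopamine-evoked calcium signalling were measured in tetracycline-induced HEK293 Trex D1 cells. Dopamine at EC80 followed a 180 s compound pre-read, and fluorescence was tracked kinetically for 180 s more.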
D1 ag – human D1 receptor agonism; P21728; 360,000 tested, 1% active; HEK293 T-REx D1 cells, calcium flux, agonist mode; activation, % at 2 µM; AID 504660; further: 0% is about no effect
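Inducible HEK293 T-REx D1 cells, force-coupled to calcium signalling, were plated at 4000 cells/well with tetracycline and held overnight at 30 C. After no-wash calcium dye loading, compound-evoked calcium rise over 180 s flagged agonists.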
TRHR PAM – allosteric enhancers of human TRH receptor; P34981; enhancement, % at 2 µM; TRHR cells, fluo-8 calcium fluorescence, EC20 TRH enhancement; 360,000 tested, 0.66% active; in the data active means enhancement above about 30%; further: 0% is about no effect
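TRHR-expressing cells loaded with fluo-8 calcium dye were read kinetically (ex 480/em 530) during compound addition, then stimulated with an EC20 of TRH (10 nM final). Enhancement of the Gq-mediated intracellular calcium response was scored.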
TRHR agonist – activates the human TRH receptor. P34981. activation, % at 2 µM. AID 493084. 360,000 tested, 0.18% active. TRHR cells, calcium flux fluo-8, FDSS agonist mode; further: 0% is about no effect
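Read-out: compound-evoked intracellular calcium rise in TRHR cells, fluo-8 dye, kinetic FDSS fluorescence at 1 s/cycle following a 10-cycle baseline. Cells cultured overnight before dye loading (30 min–1.5 h, RT).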
D1 potentiator – potentiators of human D1 dopamine receptor. P21728. AID 504651. potentiation, % at 10 µM. 360,000 tested, 0.036% active. HEK293 TREx D1 cells, calcium flux, dopamine EC20 potentiation; in the data active means potentiation above about 30%; further: 0% is about no effect
Active calls of the source: *; nt = not tested or not shown. Unless noted, no stated cut-off is given here; in the data, active means activation above about 30%; inactive means the rest.

SMILES	D1 antagonist	D1 ag	TRHR PAM	TRHR agonist	D1 potentiator
COc1ccc(CNC(=O)Cc2ccc(NC(=O)N3CCSc4ncccc43)cc2)cc1	-6	1	7	0	-1
CCN1C(=S)SC(=O)C1=C1C=C(C)OC(C)=C1	6	1	0	1	3
Nc1nonc1-n1nnc(C(=O)N/N=C/c2ccncc2)c1CSc1ccccc1	-47*	18	-3	0	-4
O=C(CCCn1c(=O)[nH]c2ccccc2c1=O)N1CCN(c2ccccc2)CC1	-37*	-1	5	0	-6
Cc1ccc(/C=C/C(=O)Nc2ccc3nc(N4CCC(C)CC4)cc(C)c3c2)cc1	5	4	5	0	-1
Cc1nn(C(C)C(=O)Nc2cccc(F)c2)c(=O)c2c1sc1ccccc12 (stereo not given)	-10	0	1	0	1
Nn1c(SCC(=O)Nc2ccccc2Oc2ccccc2)nnc1C1CC1	-23	7	-6	0	-6
CCCOC(=O)CC1C(=O)NCCN1Cc1cc(OC)cc(OC)c1 (stereo not given)	30	1	1	1	3
COC(=O)[C@@H]1C[C@H]2CC[C@H](O)C[C@H]2N1Cc1ccc(C(C)(C)C)cc1	-34*	2	6	0	-8
CCOC(=O)CSc1nc(-c2ccc(Cl)cc2)cc(C(F)(F)F)c1C#N	6	29	12	2	1
CCOC(=O)/C(=N\Nc1ccc(C(C)=O)cc1)c1csc(Nc2ccccc2)n1	2	54*	-19	9	-7
O=C(CSc1nc2nc3c(cc2c(=O)n1-c1ccccc1)CCCC3)Nc1ccccc1	-10	3	-1	1	-7
COCCn1c(SC(C)C(=O)NCC2CCCO2)nc2scc(-c3ccc(F)cc3)c2c1=O (stereo not given)	-42*	1	-5	0	-9
COc1ccc(CN(C(=O)c2cc3ccccc3oc2=O)C2CCS(=O)(=O)C2)cc1OC (stereo not given)	22	1	0	0	-8
Cc1ccc(/C=N/NC(=O)Cn2cnc3ccccc32)o1	-11	2	1	0	5
Cc1ccccc1-c1ncnn1-c1sc2c(c1C#N)CCCCC2	1	-3	-4	-2	3
CCOc1cc(CNC(=O)C2COc3ccccc3C2)cc(OCC)c1OCC (stereo not given)	0	0	-4	-1	-1
CCCCN(CC(=O)NC1CCCC1)C(=O)C(=O)Nc1ccc2c(c1)OCCO2	-36*	7	7	-1	-10
NC(=S)n1[nH]c(-c2ccc([N+](=O)[O-])cc2)c(N=Nc2ccccc2[N+](=O)[O-])c1=O	-51*	2	11	1	-12
Cc1cc(C)c2c(=O)n(CC(=O)Nc3cccc(F)c3)sc2n1	-32*	12	0	1	-1
CCC1CCCCN1CCCNC(=O)Cn1cnc2sc(C)c(S(=O)(=O)N3CC(C)CC(C)C3)c2c1=O (stereo not given)	-17	1	1	-1	-4
CN1CCN(c2ncc3c(n2)CCN(Cc2ccc(Br)s2)C3)CC1	-41*	9	-4	1	-1
COc1ccc(NC(=O)CN(C)C(=O)c2ccc(NS(=O)(=O)c3ccc(F)cc3)cc2)cc1	-27	2	6	0	-3
Cn1c(-c2cccc(Br)c2)cnc1NCc1cccnc1	-9	2	6	-1	-10
CCCC(=O)N1CCN(c2ccc(NC(=O)c3cc4ccccc4o3)cc2Cl)CC1	-47*	11	-1	-1	-9
SMILES	D1 antagonist	D1 ag	TRHR PAM	TRHR agonist	D1 potentiator
CCOC(=O)C1CCN(C(=O)Cn2nc(C)n3nc(-c4ccc(OC)cc4)cc3c2=O)CC1	-4	4	8	0	-2
CCC1CCCCN1S(=O)(=O)c1ccc(C(=O)Nc2sc3c(c2C(=O)NC)CCC3)cc1 (stereo not given)	-2	2	-3	1	-1
Cc1ccc(-c2csc(/C(C#N)=C/c3ccccc3Cl)n2)cc1	8	10	2	4	0
CCC1(CC)NC(=S)N(Nc2ccccc2)C1=O	-33*	0	1	0	-9
O=C(O)c1cccc(Nc2ccc([N+](=O)[O-])cn2)c1	-35*	-1	5	0	-6
O=C(NCc1ccc(F)cc1)c1cc2n(n1)CCCN(Cc1ccc(F)cc1)C2=O	10	3	28	0	-2
Cc1ccc(C2C(C(=O)O)c3ccccc3C(=O)N2C)c(C)c1 (stereo not given)	-40*	2	-2	0	2
O=C(c1ccc(COc2ccccc2Cl)o1)N1CCCC1	12	1	-3	0	5
CC(C)(C)C(=O)Nc1cc2c3c(c1)CCC(=O)N3CCC2	-2	1	-3	0	-5
COc1ccc(-c2nnc(SCC(=O)Nc3ccc(C)c(Cl)c3)nc2-c2ccc(OC)c(OC)c2)cc1OC	9	7	-3	0	0
COc1ccc(S(=O)(=O)Cc2ccc(C(=O)NCCc3ccc(S(N)(=O)=O)cc3)o2)cc1	-35*	2	-2	1	1
COc1ccc(-c2noc(CNC(=O)CCN3C(=O)[C@H]4CC=CC[C@H]4C3=O)n2)cc1	15	4	2	0	8
C/C(=N\Nc1ccc(C#N)cc1[N+](=O)[O-])c1ccc(O)cc1	-43*	6	-4	0	-4
Cc1[nH]c(C)c(S(=O)(=O)NCc2ccc(Cl)cc2)c1C(=O)N1CCCC1	-9	0	1	0	33*
CC(/C=N/NC(=O)c1nnn(-c2nonc2N)c1C(C)C)=C\c1ccco1	30	3	15	-2	3
COc1ccc(-n2ncc3c2CC(C)(C)CC3NC(=O)CCn2cncn2)cc1 (stereo not given)	16	4	-5	-1	2
CN1CCC(N(CCc2ccccc2)C(=O)CCC(=O)O)CC1	-32*	3	2	1	5
CC1CCc2c(sc3nnn(CC(=O)Nc4c(C(C)C)cccc4C(C)C)c(=O)c23)C1 (stereo not given)	-14	2	24	1	-5
CC(C)N1CCc2c(sc(NC(=O)c3ccc(S(=O)(=O)N(C)C4CCCCC4)cc3)c2C(N)=O)C1	-15	66*	0	23	-1
Cc1ccccc1Nc1cc(C)c2c(O)cccc2n1	-15	9	0	1	-9
CC(=O)c1ccc(NS(=O)(=O)c2ccc(CC(C)C)cc2)cc1	1	40*	-4	0	-17
C=CCC1=C/C(=C\c2c(N)n3nc(CC(=O)N4CCCC4)sc3nc2=O)C=C(OC)C1=O	3	109*	7	187*	4
O=C(c1ccc(CS(=O)Cc2ccc(Cl)cc2)o1)N1CCN(c2ccc(F)cc2)CC1 (stereo not given)	-36*	17	5	-1	-9
COc1ccc(C(=O)Nc2ccccc2C(=O)O)cc1Cl	3	5	-1	0	-1

Screening data deposited in PubChem BioAssay by National Center for Advancing Translational Sciences (NCATS).
